Inconclusive results are not listed. Activity calls are given as the source filed them. Calls come from the whole dose curve; as a rule, active = well fitted curve in the direction sought with a large enough effect; inconclusive = small, poorly fitted or top-dose-only effect, or another doubt; inactive = no such curve, though single readings can be large; an effect the other way counts as inactive or inconclusive.
Assays:
[1] = Cellular Toxicity (caspase-3) Mesangial (AID 660); details: mesangial cells, normalized: DMSO 0%, 100 µM tamoxifen 100%; at 91.7 µM (top of the series);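 note: cells exposed to compound for 16 h before the caspase read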
Summary of the method: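 Human renal glomerular mesangial cells (1000/well) were treated with compounds for 16 h at 37 °C in complete medium, then caspase 3/7 activity was read by Caspase-Glo luminescence. Data were normalized to DMSO and 100 uM tamoxifen; AC50 from Hill fits.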

[2] = Cellular Toxicity (caspase-3) SK-N-SH (AID 661);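 note: 0% = DMSO basal and 100% = 10 µM staurosporine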
Summary of the method: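 SK-N-SH human neuroblastoma cells (1500/well) were treated with compounds for 16 hr at 37 °C in complete medium; caspase 3/7 activity was read by Caspase-Glo luminescence. AC50 came from Hill fits of data normalized to DMSO and 10 uM staurosporine.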

[3] = Cellular Toxicity (caspase-3) H-4-II-E (AID 663); details: H-4-II-E rat hepatoma, scaled: DMSO 0%, 100 µM tamoxifen 100%; at 92.2 µM (top of the series);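 note: cells exposed to compound for 16 hr before readout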
Summary of the method: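 Luminescence from caspase-cleaved aminoluciferin substrate, read 20 min after reagent addition, reports caspase 3/7 activation in rat H-4-II-E cells after 16 hr compound exposure. Normalized to DMSO (basal) and 100 uM tamoxifen (100%); AC50 from Hill fits.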

[4] = Cellular Toxicity (caspase-3) Hek293 (AID 664); details: HEK293 caspase-3 activation, DMSO = 0%, 100 µM tamoxifen = 100%; at 92.2 µM (top of the series);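 note: cells exposed to compound for 16 h at 37 °C before readout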
Summary of the method: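 HEK293 cells were exposed to compounds in complete medium for 16 hr at 37 °C, then caspase-3/7 activity was read by Caspase-Glo 3/7 luminescence after 20 min at room temperature. Data normalized to DMSO and 100 uM tamoxifen; AC50 from Hill fits.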

[5] = Cellular Toxicity (caspase-3) N2a (AID 665);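 note: compound exposure lasted 16 h at 37 °C before readout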
Summary of the method: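 Mouse N2a neuroblastoma cells (1500/well) were treated with compounds for 16 h at 37 °C, then caspase-3/7 activity was read by Caspase-Glo luminescence after 1 h at room temperature. Data were normalized to DMSO and 10 uM staurosporine; AC50 from Hill fits.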

[6] = Cellular Toxicity (caspase-3) NIH 3T3 (AID 666);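 note: 0% = DMSO basal and 100% = 100 µM tamoxifen stimulation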
Summary of the method: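 Mouse NIH 3T3 fibroblasts (1000 cells/well) were treated with compound for 16 hr at 37°C in complete medium; caspase-3/7 activity was read by Caspase-Glo luminescence. Normalized to DMSO and 100 uM tamoxifen; AC50 from Hill fits.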

[7] = Cellular Toxicity (caspase-3) Renal Proximal Tubule (AID 667); details: Potency: caspase-3 activation;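 note: cells exposed to compound for 16 hours at 37 °C before detection; 0% = DMSO basal and 100% = 10 µM staurosporine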
Summary of the method: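 Caspase-Glo 3/7 read-out, rat primary kidney proximal tubule cells. Compound exposure 16 h, 37 °C; detection after 1 h at RT. Activity scaled to DMSO and 10 uM staurosporine.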

[8] = biological target: Cytochrome P450 3A4 (Homo sapiens) (UniProt P08684); experiment: qHTS Assay for Inhibitors and Substrates of Cytochrome P450 3A4 (AID 884); note: % is set by controls: 0 for no effect and ±100 for the full control effect; nearly all actives have a fitted effect of over 50% in size
Cytochrome P450 3A4 (Homo sapiens), sequence (P08684 whole entry, looked up): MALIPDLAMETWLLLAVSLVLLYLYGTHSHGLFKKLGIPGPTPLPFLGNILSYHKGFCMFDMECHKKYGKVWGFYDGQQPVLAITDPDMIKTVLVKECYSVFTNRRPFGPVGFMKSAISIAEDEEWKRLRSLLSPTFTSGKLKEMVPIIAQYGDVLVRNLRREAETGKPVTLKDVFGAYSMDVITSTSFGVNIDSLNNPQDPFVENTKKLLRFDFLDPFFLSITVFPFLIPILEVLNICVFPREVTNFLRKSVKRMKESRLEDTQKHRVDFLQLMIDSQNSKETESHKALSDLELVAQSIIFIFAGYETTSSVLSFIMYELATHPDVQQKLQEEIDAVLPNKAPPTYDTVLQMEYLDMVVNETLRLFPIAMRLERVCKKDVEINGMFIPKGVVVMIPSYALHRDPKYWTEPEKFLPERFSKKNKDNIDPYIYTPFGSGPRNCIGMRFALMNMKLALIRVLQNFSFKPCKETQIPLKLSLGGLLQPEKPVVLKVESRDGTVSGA
Summary of the method: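 20 nM human CYP3A4 with 25 uM Luciferin-PPXE (at KM) in 200 mM KPO4, preincubated 10 min with compound; NADPH regeneration started a 60 min RT reaction. Luciferin detected by luminescence, normalized to 57 uM ketoconazole as full inhibition.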

[9] = Cell Viability - LYMP2-001 (AID 921);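 note: 0% = DMSO only and full inhibition = tetraoctylammonium bromide control wells; nearly all actives have a fitted effect of over 70% in size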
Summary of the method: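 A lymphoblastoid cell line of human origin was treated with library compounds across a concentration series for 24 hours, and viable cell number was estimated from ATP-driven luciferase light output. Hill modeling gave AC50.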

[10] = MultiTox-Fluor Cytotoxicity Assay - LYMP1-001 - Dead Cells (AID 946);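 note: 0% = DMSO and 100% = tetraoctylammonium bromide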
Summary of the method: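 LYMP1-001 lymphoblastoid cells (2500/well) treated 16 h at 37 C. Dead-cell protease cleavage of bis-AAF-R110 read at Ex/Em 485/520. Normalized to DMSO and 15 uM tetraoctylammonium bromide; AC50 from Hill fits.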

[11] = MultiTox-Fluor Cytotoxicity Assay - LYMP1-001 - Live Cells (AID 947);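 note: 0% = DMSO only and full inhibition = tetraoctylammonium bromide control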
[12] = Cell Viability - LYMP1-002 - Assay at 16 hr (AID 948);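 note: 0% = DMSO alone and full effect = 92 µM tetraoctylammonium bromide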
Summary of the method: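 In this qHTS, lymphoblastoid LYMP1-002 cells (human) receive compounds for 16 hr at 37 C. Viability is taken from CellTiter-Glo ATP luminescence, and AC50 derives from standard Hill fits.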

[13] = MultiTox-Fluor Cytotoxicity Assay - LYMP1-002 - Live Cells (AID 955); note: % is set by controls: 0 for no effect and ±100 for the full control effect
Summary of the method: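 Human lymphoblastoid LYMP1-002 cells, 2500/well in complete medium, rested 5 hr at 37 C, then exposed to compounds for 16 hr at 37 C. Live-cell protease cleavage of GF-AFC read by fluorescence (Ex/Em 405/510) after 60 min at room temperature; AC50 from Hill fits.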

[14] = MultiTox-Fluor Cytotoxicity Assay - LYMP1-002 - Dead Cells (AID 960);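 note: 0% = DMSO and 100% = tetraoctylammonium bromide; nearly all actives have a fitted effect of over 60% in size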
Summary of the method: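 Human lymphoblastoid cells (LYMP1-002), 2500/well in complete medium, were exposed to compounds for 16 hr at 37 C. Dead-cell protease activity was read as bis-AAF-R110 fluorescence (Ex/Em 485/520), normalized to DMSO and 15 uM tetraoctylammonium bromide; AC50 from Hill fits.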

[15] = MultiTox-Fluor Cytotoxicity Assay - LYMP1-003 - Dead Cells (AID 961);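 note: 0% = DMSO and 100% = tetraoctylammonium bromide; nearly all actives have a fitted effect of over 70% in size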
Summary of the method: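 LYMP1-003 human lymphoblastoid cells (2500/well) exposed to compound 16 h at 37 C in complete medium; dead-cell protease read with bis-AAF-R110 fluorescence (Ex/Em 485/520) after 60 min at room temperature. Normalized to DMSO and 15 uM tetraoctylammonium bromide; AC50 from Hill fit.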

[16] = MultiTox-Fluor Cytotoxicity Assay - LYMP1-003 - Live Cells (AID 962);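 note: 0% = DMSO only and full loss = 92 µM tetraoctylammonium bromide; cytotoxic hits lower the live-cell protease signal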
Summary of the method: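 LYMP1-003 human lymphoblastoid cells (2500/well) in complete medium were preincubated 5 hr at 37 C, then exposed to compounds for 16 hr at 37 C. Live-cell protease cleavage of GF-AFC read by fluorescence (Ex/Em 405/510); AC50 from Hill fits.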

[17] = Cell Viability - LYMP1-003 - Assay at 24 hr (AID 963);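 note: plate controls were DMSO only for no effect and tetraoctylammonium bromide positive control for full effect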
Summary of the method: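 Human lymphoblastoid LYMP1-003 cells (2500/well) were rested 5 hr at 37 C, then exposed to compounds in complete medium for 24 hr at 37 C. Cellular ATP was quantified by CellTiter-Glo luminescence, and AC50 values came from Hill fits of concentration-response data.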

[18] = Cell Viability - LYMP1-003 - Assay at 40 hr (AID 964); note: % is set by controls: 0 for no effect and ±100 for the full control effect; nearly all actives have a fitted effect of over 60% in size
Summary of the method: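 Human lymphoblastoid LYMP1-003 cells, 2500/well in complete medium, rested 5 hr at 37 C, then exposed to compounds for 40 hr at 37 C. Viability read as intracellular ATP by CellTiter-Glo luminescence; AC50 from Hill fits of concentration-response data.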

[19] = Cell Viability - LYMP2-003 (AID 965);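 note: cells exposed to compounds for 24 h before reading; 0% = DMSO only and full effect = 92 µM tetraoctylammonium bromide; nearly all actives have a fitted effect of over 50% in size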
Summary of the method: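 qHTS, human lymphoblastoid line, 2500 cells/well, complete medium. 24 h drug, 37 C. ATP-based luminescent readout; Hill-fit AC50.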

Nc1cc(S(=O)(=O)O)ccc1O
inactive: caspase-3 activation [1] 0.554% | outcome [2] | caspase-3 activation [3] -0.224% | caspase-3 activation [4] -0.175% | outcome [5] | outcome [6] | Potency [7] | Potency [8] | Potency [9] | outcome [10] | outcome [11] | outcome [12] | outcome [13] | outcome [14] | Potency [15] | Potency [16] | Potency [17] | Potency [18] | Potency [19]

CC(C)=CCC/C(C)=C/C=O
inactive: caspase-3 activation [1] 0.108% | outcome [2] | caspase-3 activation [3] 0.873% | caspase-3 activation [4] -2.02% | outcome [5] | outcome [6] | Potency [7] | Potency [8] | Potency [9] | outcome [10] | outcome [11] | outcome [12] | outcome [13] | outcome [14] | Potency [15] | Potency [16] | Potency [17] | Potency [18] | Potency [19]

CC(=O)Nc1cccc(N)c1
inactive: caspase-3 activation [1] 0.0656% | outcome [2] | caspase-3 activation [3] 0.403% | caspase-3 activation [4] 0.134% | outcome [5] | outcome [6] | Potency [7] | Potency [8] | Potency [9] | outcome [10] | outcome [11] | outcome [12] | outcome [13] | outcome [14] | Potency [15] | Potency [16] | Potency [17] | Potency [18] | Potency [19]

CC(=C/C=C/C(C)=C/C=C/C=C(C)/C=C/C=C(C)/C=C/C(=O)O)/C=C/C(=O)O
inactive: caspase-3 activation [1] -0.768% | outcome [2] | caspase-3 activation [3] 0.467% | caspase-3 activation [4] -1.17% | outcome [5] | outcome [6] | Potency [7] | Potency [8] | Potency [9] | outcome [10] | outcome [11] | outcome [12] | outcome [13] | outcome [14] | Potency [15] | Potency [16] | Potency [17] | Potency [18] | Potency [19]

CC(C=O)Cc1ccc(C(C)(C)C)cc1 (centres undefined)
inactive: caspase-3 activation [1] 0.925% | outcome [2] | caspase-3 activation [3] 0.297% | caspase-3 activation [4] -0.395% | outcome [5] | outcome [6] | Potency [7] | Potency [8] | Potency [9] | outcome [10] | outcome [11] | outcome [12] | outcome [13] | outcome [14] | Potency [15] | Potency [16] | Potency [17] | Potency [18] | Potency [19]

CCCCCCCCN
inactive: caspase-3 activation [1] -0.125% | outcome [2] | caspase-3 activation [3] 0.977% | caspase-3 activation [4] 0.408% | outcome [5] | outcome [6] | Potency [7] | Potency [8] | Potency [9] | outcome [10] | outcome [11] | outcome [12] | outcome [13] | outcome [14] | Potency [15] | Potency [16] | Potency [17] | Potency [18] | Potency [19]

Cc1cc(C)cc([N+](=O)[O-])c1
inactive: caspase-3 activation [1] -0.822% | outcome [2] | caspase-3 activation [3] 0.227% | caspase-3 activation [4] 0.15% | outcome [5] | outcome [6] | Potency [7] | Potency [8] | Potency [9] | outcome [10] | outcome [11] | outcome [12] | outcome [13] | outcome [14] | Potency [15] | Potency [16] | Potency [17] | Potency [18] | Potency [19]

CCOc1ccccc1N
inactive: caspase-3 activation [1] 1.9% | outcome [2] | caspase-3 activation [3] -0.577% | caspase-3 activation [4] -1.95% | outcome [5] | outcome [6] | Potency [7] | Potency [8] | Potency [9] | outcome [10] | outcome [11] | outcome [12] | outcome [13] | outcome [14] | Potency [15] | Potency [16] | Potency [17] | Potency [18] | Potency [19]

CNc1ccccc1
inactive: caspase-3 activation [1] 1.7% | outcome [2] | caspase-3 activation [3] 0.262% | caspase-3 activation [4] -1.03% | outcome [5] | outcome [6] | Potency [7] | Potency [8] | Potency [9] | outcome [10] | outcome [11] | outcome [12] | outcome [13] | outcome [14] | Potency [15] | Potency [16] | Potency [17] | Potency [18] | Potency [19]

Nc1cccc2c(=O)[nH][nH]c(=O)c12
inactive: caspase-3 activation [1] -0.301% | outcome [2] | caspase-3 activation [3] 0.0355% | caspase-3 activation [4] -1.17% | outcome [5] | outcome [6] | Potency [7] | Potency [8] | Potency [9] | outcome [10] | outcome [11] | outcome [12] | outcome [13] | outcome [14] | Potency [15] | Potency [16] | Potency [17] | Potency [18] | Potency [19]

OC(CCl)CCl
inactive: caspase-3 activation [1] 2.07% | outcome [2] | caspase-3 activation [3] 1.01% | caspase-3 activation [4] 2.01% | outcome [5] | outcome [6] | Potency [7] | Potency [8] | Potency [9] | outcome [10] | outcome [11] | outcome [12] | outcome [13] | outcome [14] | Potency [16] | Potency [17] | Potency [18]

COCCOC(=O)c1ccccc1C(=O)OCCOC
inactive: caspase-3 activation [1] 1.04% | outcome [2] | caspase-3 activation [3] 0.176% | caspase-3 activation [4] 0.308% | outcome [5] | outcome [6] | Potency [7] | Potency [8] | Potency [9] | outcome [10] | outcome [11] | outcome [12] | outcome [13] | outcome [14] | Potency [15] | Potency [16] | Potency [17] | Potency [18] | Potency [19]

Cc1ccc(CO)cc1
inactive: caspase-3 activation [1] -1.48% | outcome [2] | caspase-3 activation [3] 0.0936% | caspase-3 activation [4] 0.73% | outcome [5] | outcome [6] | Potency [7] | Potency [8] | Potency [9] | outcome [10] | outcome [11] | outcome [12] | outcome [13] | outcome [14] | Potency [15] | Potency [16] | Potency [17] | Potency [18] | Potency [19]

O=C(Cl)c1c(Cl)cccc1Cl
inactive: caspase-3 activation [1] -0.17% | outcome [2] | caspase-3 activation [3] 0.0127% | caspase-3 activation [4] 0.529% | outcome [5] | outcome [6] | Potency [7] | Potency [8] | Potency [9] | outcome [10] | outcome [11] | outcome [12] | outcome [13] | outcome [14] | Potency [15] | Potency [16] | Potency [17] | Potency [18] | Potency [19]

Source: PubChem BioAssay (NCATS)
